The text below walks through data of PubChem BioAssay (NCATS).

“And” between values parts separate entries of the source, which are not always exact repeats. Identical values can stand only once. A number with no mark means an inactive call. Records with an inconclusive call do not appear. The source made the active and inactive calls. Unless noted, calls follow the shape of the dose curve; as a rule, active = well fitted curve in the direction sought with a large enough effect; inconclusive = small, poorly fitted or top-dose-only effect, or another doubt; inactive = no such curve, though single readings can be large; an effect the other way counts as inactive or inconclusive.

Experiment [1] in a line: Cell Viability - HepG2 (AID 433; calls by dose curve;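 also: potency is read from the fitted curve at half-maximal effect; cells exposed to compound for 40 hours; potency for ATP loss meaning cytotoxicity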). The following applies: qHTS. The procedure, abridged:
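ATP luminescence (CellTiter-Glo) after 40 h compound exposure, 37 °C, HepG2, 1500 cells/well, complete medium. Normalized: DMSO = basal, 100 uM tamoxifen = 100% inhibition. AC50 via standard Hill equation.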
Background: qHTS replaces the single test concentration by a dilution series.

The nature of experiment [2]: Cell Viability - N2a (AID 540).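 Also: plate controls were DMSO alone for no effect and tamoxifen control for full effect; nearly all actives have a fitted effect of over 45% in size.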 The following applies: N2a mouse neuroblastoma cell viability; activity change, negative = cytotoxicity: at 92.2 µM (top of the series). In short, it runs like this: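 CellTiter-Glo ATP luminescence, read 20 min after reagent at room temperature, reported viability following 40 h compound treatment at 37 °C. N2a mouse neuroblastoma cells seeded 1500/well; Hill equation gave AC50.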

A short description of experiment [3]: Cellular Toxicity (caspase-3) Jurkat (AID 655).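 Also: cells exposed to compound for 16 h at 37 °C before reading.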 The following applies: Jurkat caspase-3 activation, luminescence; caspase-3 activation: at 92.2 µM (top of the series), DMSO = 0%, tamoxifen = 100%. The procedure, abridged: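 Luminescent caspase-3/7 readout (aminoluciferin substrate cleavage) in human T-cell leukemia Jurkat cells after 16 hr compound exposure. Concentration-response normalized to DMSO and 100 uM tamoxifen; AC50 by standard Hill equation.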

The nature of experiment [4]: Cellular Toxicity (caspase-3) BJ (AID 658).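 Also: 0% = DMSO basal and 100% = 10 µM staurosporine.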 The settings on record: BJ fibroblasts, luminescence, normalized: DMSO 0%, staurosporine 100%; series mostly up to 91.7 µM. In short, it runs like this:
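qHTS, BJ fibroblasts, 1000 cells/well; 5 hr preincubation, 16 hr compound, 37 °C; Caspase-Glo 3/7 reagent, 1 hr RT; luminescence. DMSO = 0%, 10 uM staurosporine = 100%. Hill-equation AC50.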

A short description of experiment [5]: MultiTox-Fluor Cytotoxicity Assay - LYMP1-002 - Live Cells (AID 955). Also: % is scaled to controls: 0 for no effect and ±100 for the full control effect. The settings on record: LYMP1-002 lymphoblastoid live-cell protease fluorescence viability; series mostly up to 46.1 µM. The procedure, abridged:
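After 16 h compound exposure at 37 C, live LYMP1-002 lymphoblastoid cells (2500/well) were quantified by cleavage of cell-permeant GF-AFC substrate, read at 405/510 nm after 60 min. Concentration-response fitted with Hill equation for AC50.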

Experiment [6] can be described thus: Cell Viability - LYMP2-004 (AID 966).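 Also: plate controls were DMSO only for no effect and tetraoctylammonium bromide control for full effect; nearly all actives have a fitted effect of over 65% in size.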 The settings on record: LYMP2-004 lymphoblastoid cell viability, qHTS; series mostly up to 92.2 µM. In short, it runs like this: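 AC50 values come from Hill modelling of concentration-dependent loss of intracellular ATP, measured by CellTiter-Glo luminescence. Human LYMP2-004 lymphoblastoid cells (2500/well) were exposed to compound for 24 h at 37 C.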

Experiment [7] can be described thus: Cell Viability - LYMP2-011 (AID 969).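 Also: 0% = DMSO only and full inhibition = 92 µM tetraoctylammonium bromide; nearly all actives have a fitted effect of over 60% in size.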 The settings on record: LYMP2-011 lymphoblastoid cells viability; series mostly up to 92.2 µM. In short, it runs like this:
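Cytotoxicity qHTS with ATP content as read-out: lymphoblastoid cells (2500/well) exposed to compound for 24 h at 37 C, then luciferase luminescence measured. Concentration-response data fitted with the standard Hill equation to give AC50.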

Experiment [8] can be described thus: Cell Viability - LYMP2-023 (AID 975).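 Also: cellular ATP measured by luciferase luminescence as viability proxy; plate controls were DMSO only for no effect and 92 µM tetraoctylammonium bromide control for full effect; nearly all actives have a fitted effect of over 55% in size.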 The settings on record: LYMP2-023 lymphoblastoid cell viability; series mostly up to 92.2 µM. In short, it runs like this: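 Intracellular ATP, read by CellTiter-Glo luminescence, reports viability after 24 hr compound exposure at 37 C. 2500 lymphoblastoid cells/well (LYMP2-023) seeded 5 hr beforehand; Hill fits give AC50; positive control tetraoctylammonium bromide.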

Experiment [9] is described as follows: Cell Viability - LYMP2-025 (AID 976).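 Also: plate controls were DMSO only for no effect and tetraoctylammonium bromide control for full effect.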 The following applies: LYMP2-025 lymphoblastoid cell viability; series mostly up to 92.2 µM. The procedure, abridged: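 Cytotoxicity read as loss of intracellular ATP (luciferase luminescence) after 24 h compound treatment at 37 C. Uses LYMP2-025 lymphoblastoid cells in 1536-well format; Hill-equation modelling gives AC50; tetraoctylammonium bromide as positive control.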

A short description of experiment [10]: Cell Viability - LYMP2-002 (AID 977).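 Also: plate controls were DMSO only for no effect and 92 µM tetraoctylammonium bromide for full effect.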 The settings on record: LYMP2-002 lymphoblastoid cell viability, qHTS; series mostly up to 92.2 µM. In short, it runs like this: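 Human lymphoblastoid cells, 2500/well, complete medium; 5 h 37 C settle; compound 24 h 37 C; CellTiter-Glo, 30 min RT; luminescence. Decrease in ATP = cytotoxicity; AC50 via Hill equation.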

A short description of experiment [11]: Cell Viability - LYMP2-012 (AID 982).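 Also: cellular ATP by luciferase luminescence where a drop means cytotoxicity; cells exposed to compound for one day before reading; 0% = DMSO only and full loss = 92 µM tetraoctylammonium bromide; nearly all actives have a fitted effect of over 55% in size.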 The settings on record: LYMP2-012 lymphoblastoid cell viability qHTS; series mostly up to 92.2 µM.
Experiment [12] concerns the target Vitamin D3 receptor (Homo sapiens) (UniProt P11473). Nature of the experiment: qHTS assay for small molecule agonists of vitamin D receptor signaling (AID 588543; calls by dose curve;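 also: 0% = DMSO basal and 100% = reference agonist control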). The settings on record: HEK293T VDR-UAS-bla, beta-lactamase ratio, 16 h; series mostly up to 76.8 µM. The procedure, abridged:
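β-lactamase reporter, VDR-UAS-bla HEK293T, agonist mode. Cells plated 5 h at 37 °C, compound titration 16 h at 37 °C, CCF4 dye 2 h RT, ratio 460/530 nm. Hill fit → EC50, efficacy vs 50 nM 1α,25-(OH)2D3.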

Experiment [13] concerns the target Retinoic acid receptor RXR-alpha (Homo sapiens) (UniProt P19793). Nature of the experiment: qHTS assay for small molecule antagonists of retinoid X receptor alpha signaling (AID 588546; active = well fitted inhibition curve with a large enough effect in the signal ratio, with a control signal flat, not every such curve was filed as active; the % refers to the signal ratio; also: % is scaled to controls: 0 for no effect and ±100 for the full control effect). The following applies: HEK293T RXRa-UAS-bla, beta-lactamase ratio, antagonist mode. In short, it runs like this: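 Beta-lactamase reporter inhibition, read as CCF4 fluorescence ratio (ex 405, em 460/530 nm) after 2 h at RT. HEK293T UAS-bla cells, 2500/well, were stimulated with 9-cis-RA at 500 or 100 nM final alongside test compound for 18 h at 37 C.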

Experiment [14] addresses Voltage-gated inwardly rectifying potassium channel KCNH2 (Homo sapiens) (UniProt Q12809). Nature of the experiment: qHTS Assay for Small Molecule Inhibitors of the Human hERG Channel Activity (AID 588834).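 Also: lower thallium flux fluorescence means stronger hERG block; nearly all actives have a fitted effect of over 50% in size.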 Also: potency is read from the fitted curve at half-maximal effect. The settings on record: U2OS BacMam hERG, FluxOR thallium flux fluorescence; series mostly up to 92.2 µM. In short, it runs like this:
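Thallium-flux (FluxOR) read-out on FDSS: fluorescence read 10 s before and 2 min after stimulation buffer. hERG-BacMam-transduced U2OS cells, compound exposure about 10 min. AC50 by standard Hill equation.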

The nature of experiment [15]: qHTS assay for small molecule activators of the p53 signaling pathway (AID 651743; active = well fitted activation curve with a large enough effect in the signal ratio, not every such curve was filed as active; the % refers to the signal ratio; also: % of control where 0% means no effect). The following applies: HCT-116 p53RE-bla, beta-lactamase FRET ratio, 16 h; activation: stronger effect = higher value. In short, it runs like this:
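Following 16 hours of compound exposure at 37 C, HCT-116 cells bearing the p53RE-bla reporter were loaded with LiveBLAzer B/G FRET substrate for 2 hours at room temperature and fluorescence intensity was recorded.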

Experiment [16] can be described thus: Cell Viability - LYMP2-014 (AID 983).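 Also: plate controls were DMSO only for no effect and 92 µM tetraoctylammonium bromide for full effect; nearly all actives have a fitted effect of over 50% in size.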 The settings on record: LYMP2-014 lymphoblastoid cells, viability qHTS; series mostly up to 92.2 µM. In short, it runs like this:
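Intracellular ATP loss, read by luciferase luminescence, measures acute cytotoxicity after 24 h compound exposure of lymphoblastoid LYMP2-014 cells (2500/well, 37 C). Concentration-response data fitted to the Hill equation for AC50.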

A short description of experiment [17]: Cell Viability - LYMP2-016 (AID 984). Also: % is scaled to controls: 0 for no effect and ±100 for the full control effect; nearly all actives have a fitted effect of over 55% in size. The settings on record: LYMP2-016 lymphoblastoid cell viability, qHTS; series mostly up to 92.2 µM. The procedure, abridged: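 qHTS, 1536-well: 2500 LYMP2-016 cells/well, 5 hr 37 C, compound added, 24 hr 37 C, CellTiter-Glo 30 min RT, luminescence. Tetraoctylammonium bromide positive control. AC50 via Hill fit.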
Experiment [18] in a line: Cell Viability - LYMP2-022 (AID 987).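 Also: 0% = DMSO alone and full effect = tetraoctylammonium bromide at 92 µM; nearly all actives have a fitted effect of over 55% in size.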 The following applies: LYMP2-022 lymphoblastoid cell viability; series mostly up to 92.2 µM. The procedure, abridged: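 Cytotoxicity read as decreased cellular ATP (CellTiter-Glo luminescence, 30 min room temperature) after 24 hours compound exposure of 2500 lymphoblastoid LYMP2-022 cells/well at 37 C. Concentration-response data fitted with standard Hill equation for AC50.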

Experiment [19] can be described thus: Cell Viability - LYMP2-020 (AID 986). The settings on record: series mostly up to 92.2 µM. The procedure, abridged:
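Cytotoxicity in qHTS format: luminescent ATP readout from CellTiter-Glo after 24 h compound exposure at 37 C in complete medium. LYMP2-020 lymphoblastoid cells were seeded at 2500/well; concentration-response data fitted to the Hill equation for AC50.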

The nature of experiment [20]: qHTS assay for cell viability of HEK293 cells (AID 743288). Also: % is scaled to controls: 0 for no effect and ±100 for the full control effect; nearly all actives have a fitted effect of over 50% in size. The settings on record: ATP luminescence (CellTiter-Glo), 18 h, stronger effect = lower value. The procedure, abridged:
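ATP luminescence (CellTiter-Glo) reports metabolically competent cell number after parental HEK293 cells, 2,000/well, were treated with DMSO-dissolved compounds for 18 h at 37 C; reagent incubation 30 min, room temperature.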

Retinoic acid receptor RXR-alpha (Homo sapiens), sequence (P19793 whole entry, looked up): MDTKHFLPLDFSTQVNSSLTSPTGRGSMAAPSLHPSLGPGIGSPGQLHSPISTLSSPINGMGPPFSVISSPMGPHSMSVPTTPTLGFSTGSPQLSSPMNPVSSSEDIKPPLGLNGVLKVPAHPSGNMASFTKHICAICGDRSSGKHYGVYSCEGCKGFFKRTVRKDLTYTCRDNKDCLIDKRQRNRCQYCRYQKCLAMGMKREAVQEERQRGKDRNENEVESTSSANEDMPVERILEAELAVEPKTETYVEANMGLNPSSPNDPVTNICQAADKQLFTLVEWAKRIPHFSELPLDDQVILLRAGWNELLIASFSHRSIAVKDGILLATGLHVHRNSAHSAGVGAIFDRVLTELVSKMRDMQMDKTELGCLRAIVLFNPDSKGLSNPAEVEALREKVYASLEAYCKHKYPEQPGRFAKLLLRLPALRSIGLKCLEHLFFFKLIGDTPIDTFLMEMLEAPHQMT
Voltage-gated inwardly rectifying potassium channel KCNH2 (Homo sapiens), sequence (Q12809 whole entry, looked up): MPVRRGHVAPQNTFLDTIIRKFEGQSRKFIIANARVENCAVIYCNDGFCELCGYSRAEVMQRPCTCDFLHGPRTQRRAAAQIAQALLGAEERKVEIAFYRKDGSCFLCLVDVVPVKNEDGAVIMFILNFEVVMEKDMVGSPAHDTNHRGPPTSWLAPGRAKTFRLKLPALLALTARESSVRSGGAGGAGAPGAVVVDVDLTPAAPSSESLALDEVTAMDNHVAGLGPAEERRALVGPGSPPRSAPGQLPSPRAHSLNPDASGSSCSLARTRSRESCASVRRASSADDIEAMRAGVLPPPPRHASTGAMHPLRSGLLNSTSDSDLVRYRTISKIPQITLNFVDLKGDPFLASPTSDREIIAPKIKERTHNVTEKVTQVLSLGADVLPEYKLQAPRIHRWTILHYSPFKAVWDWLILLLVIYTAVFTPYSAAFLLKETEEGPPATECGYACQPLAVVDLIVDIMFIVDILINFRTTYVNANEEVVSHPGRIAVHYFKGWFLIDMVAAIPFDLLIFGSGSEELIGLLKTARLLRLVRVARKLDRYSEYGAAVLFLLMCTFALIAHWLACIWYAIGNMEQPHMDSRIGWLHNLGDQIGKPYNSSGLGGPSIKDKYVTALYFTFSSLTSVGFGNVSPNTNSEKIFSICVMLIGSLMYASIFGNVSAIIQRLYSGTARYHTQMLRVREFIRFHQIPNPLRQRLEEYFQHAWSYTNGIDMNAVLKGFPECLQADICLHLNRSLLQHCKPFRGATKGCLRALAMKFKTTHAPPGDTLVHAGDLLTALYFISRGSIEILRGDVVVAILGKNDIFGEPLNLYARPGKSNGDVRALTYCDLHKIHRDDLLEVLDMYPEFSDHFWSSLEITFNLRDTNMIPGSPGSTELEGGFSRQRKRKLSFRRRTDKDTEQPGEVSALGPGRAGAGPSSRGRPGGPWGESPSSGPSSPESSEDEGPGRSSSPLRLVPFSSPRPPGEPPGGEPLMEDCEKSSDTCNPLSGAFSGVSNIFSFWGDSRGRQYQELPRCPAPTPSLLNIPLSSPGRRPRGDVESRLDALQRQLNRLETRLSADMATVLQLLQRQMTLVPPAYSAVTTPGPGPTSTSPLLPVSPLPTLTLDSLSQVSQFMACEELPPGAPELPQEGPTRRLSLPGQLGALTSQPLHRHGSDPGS
Vitamin D3 receptor (Homo sapiens), sequence (P11473 whole entry, looked up): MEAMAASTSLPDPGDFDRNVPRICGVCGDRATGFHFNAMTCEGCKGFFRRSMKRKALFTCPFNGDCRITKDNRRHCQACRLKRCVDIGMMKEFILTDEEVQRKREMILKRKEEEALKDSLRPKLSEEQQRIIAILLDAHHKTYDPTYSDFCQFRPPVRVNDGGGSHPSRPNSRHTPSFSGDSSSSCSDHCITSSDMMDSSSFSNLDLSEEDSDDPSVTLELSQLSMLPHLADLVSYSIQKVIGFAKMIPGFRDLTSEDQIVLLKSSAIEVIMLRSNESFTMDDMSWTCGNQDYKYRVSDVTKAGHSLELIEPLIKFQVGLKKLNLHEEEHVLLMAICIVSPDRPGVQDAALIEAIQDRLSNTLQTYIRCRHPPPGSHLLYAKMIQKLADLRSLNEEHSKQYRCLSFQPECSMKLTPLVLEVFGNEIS

As for `C=C(Cl)CSC(=S)N(CC)CC`, the Potency in [1] was greater than 92 µM; in experiment [14], 39.8 µM (active). For the same compound, the Potency result in experiment [2], in experiment [6], in experiment [7], in experiment [8], in [9] and in [10] was “inactive” throughout. The Potency result in [11] is “inactive”. In addition, the caspase-3 activation in experiment [3] is 1.37%. Further, the outcome in experiment [4], in experiment [5] and in [12] was inactive. The max response in experiment [13] was 1.31%. Moreover, the activation in [15] is -1.91%.

`Nc1cccc(Cl)c1`: in experiment [1], the Potency was greater than 92 µM. Further, the Potency entry in [2], in [6], in experiment [7], in experiment [9], in [10] and in [11] was “inactive” in each case. Further, the Potency entry in experiment [16], in experiment [17] and in experiment [18] was “inactive” throughout. The outcome in experiment [4], in experiment [5] and in experiment [12] was inactive. In addition, the max response in experiment [13] is -7.21%. Besides, the activation in experiment [15] was -1.95%.

As for `CCCCC#N`, in experiment [1], the Potency was greater than 92 µM. In addition, the Potency result in experiment [2], in experiment [6], in [7], in experiment [8], in [11] and in experiment [16] was “inactive” each time. Also, the Potency entry in experiment [17], in experiment [19], in [18] and in experiment [14] was “inactive” in each case. Further, in experiment [3], the caspase-3 activation was 0.125%. Besides, the call in [4] and in experiment [5] was inactive. For the same compound, the max response is 11.5% in experiment [13] and 2.15% in [20]. The activation in experiment [15] is -7.46%.

For the compound `Nc1ncc([N+](=O)[O-])s1`, the Potency in experiment [1] was greater than 92 µM. Moreover, the call in experiment [5] and in [12] was inactive. The Potency entry in experiment [7], in experiment [8], in experiment [10], in [11], in [16] and in experiment [19] was “inactive” in each case. Further, the Potency entry in experiment [18] and in [14] was “inactive” each time. The activation in experiment [15] was -4.14%. In addition, the max response in experiment [20] was -7.17%.

Regarding `CCOC(=O)CC(SP(=O)(OC)OC)C(=O)OCC` (stereo not drawn), in experiment [1], the Potency was greater than 92 µM. Moreover, in [3], the caspase-3 activation was 1.26%. In addition, the result in [5] was inactive. The Potency entry in experiment [6], in [7], in experiment [8], in [9], in experiment [10] and in experiment [17] was “inactive” throughout. Also, the Potency result in [19], in experiment [18] and in experiment [14] was “inactive” throughout. Besides, the max response was -24.2% and 2.64% in [13]; -12.5% and -3.42% in experiment [20]. For the same compound, in experiment [15], the activation was -0.7% and -2.82%.

For `c1ccc(P(c2ccccc2)c2ccccc2)cc1`, in experiment [1], the Potency is greater than 92 µM. Besides, the Potency result in [2], in experiment [7], in experiment [8], in [10], in [11] and in experiment [16] was “inactive” in each case. Moreover, the Potency result in experiment [17], in [19] and in experiment [18] was “inactive” in each case. Also, the result in experiment [4], in experiment [5] and in experiment [12] was inactive. The max response in experiment [13] is 14.4%. Also, the activation in [15] was -3.71%.

Consider `CC(C)[C@]12CC(=O)[C@H](C)[C@H]1C2`, for which, in [1], the Potency was greater than 92 µM. The Potency entry in [2], in experiment [6], in [7], in experiment [8], in [9] and in [10] was “inactive” each time. The Potency result in [18] and in experiment [14] was “inactive” each time. The caspase-3 activation in [3] is 0.322%. Besides, the result in experiment [5] and in [12] was inactive. The max response in experiment [20] was 18.6% and -3.71%.
